Screening data as filed in PubChem.
LASV entry inh – inhibitors of Lassa virus binding or cell entry; Potency, µM (top dose mostly 37.9 µM), for inactives: top-dose activity change, negative = inhibition, usual class: inhibitors; AID 540256; Lassa virus pseudotype entry inhibition, cell reporter; 300,000 tested, 1.2% active; calls by dose curve; tested in HEK293 cells; also: potency is read from the fitted curve at half-maximal effect; nearly all actives have a fitted effect of over 50% in size
VACV Venus inh – inhibitors of vaccinia virus (Venus reporter) | Vaccinia virus Venus reporter expression, fluorescence | AID 720580 | Potency, µM (doses to about 36.5 µM), without a hit: top-dose activity change, negative = inhibition, hits mostly inhibitors | 330,000 tested, 0.46% active; calls by dose curve; tested in A549 cells; also: potency is read from the fitted curve at half-maximal effect; nearly all actives have a fitted effect of over 30% in size
VACV mCherry inh – inhibitors of vaccinia virus infection (mCherry reporter signal); Potency, µM (series often up to 36.5 µM), for the others: top-dose activity change, negative = inhibition, usual class: inhibitors; Vaccinia virus mCherry reporter infection, fluorescence; 310,000 tested, 0.63% active; calls by dose curve; tested in A549 cells; also: potency is read from the fitted curve at half-maximal effect; nearly all actives have a fitted effect of over 35% in size
Marburg entry inh – inhibitors of Marburg virus binding or cell entry | Marburg virus pseudotyped entry inhibition, cell reporter | Potency, µM (doses to about 37.8 µM), for inactives: at the top dose activity change, negative = inhibition, actives largely listed as inhibitors | 300,000 tested, 1.8% active | AID 540276; calls by dose curve; tested in HEK293 cells; also: potency is read from the fitted curve at half-maximal effect
HCMV antiviral – blocks human cytomegalovirus replication; activity change, negative = inhibition, % at 57.5 µM; 410,000 tested, 4.5% active; HFF cells, HCMV-luciferase reporter, 72 h; active compounds read low; in the data active = activity change below about -60%; inconclusive = no clear call, values can overlap the other calls; inactive = above about -39%
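Steps: HFFs plated, 16 h 37C; compounds added; HCMV-luciferase added to MOI 1 PFU/cell; 72 h 37C; OneGlo reagent, 5 min room temperature; luminescence read, normalized to controls.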
FMDV inh – blocks foot and mouth disease virus; FMDV antiviral cell-based qHTS; AID 1159524; 410,000 tested, 1.2% active; Potency, µM (top dose mostly 57.9 µM), for the others: at the highest dose activity change, negative = inhibition, usual class: inhibitors; calls by dose curve; tested in HEK293T cells; also: read-out not given here; potency is read from the fitted curve at half-maximal effect; nearly all actives have a fitted effect of over 45% in size
* = called active by the depositor; ! = not active in a repeat; [ ] = dose if it differs, or a comment. This is a sample that favours compounds with a hit; in the whole collection about 6.5% have one here. % is scaled to controls: 0 for no effect and ±100 for the full control effect.

How did O=C(CSc1nc2ccccc2n1-c1ccccc1)Nc1ncc(Cl)cc1Cl do in these assays?
LASV entry inh: 2.5µM*; VACV Venus inh: 20%; VACV mCherry inh: 6.3µM*; Marburg entry inh: 1.1µM*; HCMV antiviral: inconclusive; FMDV inh: -7%

How did C[C@@H]1CN([C@H](C)CO)S(=O)(=O)c2ccc(Br)cc2O[C@H]1CN(C)CC1CCOCC1 do in these assays?
HCMV antiviral: -22

How did CCc1ccc(NC(=O)[C@H](C)NC(=O)C2CCN(C(=O)[C@@H](NC(=O)OC(C)(C)C)C(C)C)CC2)cc1 do in these assays?
Marburg entry inh: 5%; HCMV antiviral: -71*; FMDV inh: 48%

What do the screens show for `CCNC(=S)NC1CC2CCCC(C1)N2Cc1ccc(C)cc1` (configuration not stated)?
HCMV antiviral: 5; FMDV inh: -12%

What do the screens show for `CC/C(=N/NC(=O)c1ccc2c(c1)OCO2)c1ccccc1O`?
HCMV antiviral: -98*; FMDV inh: 50%

How did COc1cccc(-c2cc(C(=O)Nc3c(C)n(C)n(-c4ccccc4)c3=O)no2)c1 do in these assays?
LASV entry inh: 2%; VACV Venus inh: -11%; VACV mCherry inh: inactive; Marburg entry inh: inconclusive; HCMV antiviral: -108*; FMDV inh: -18%

Results for COCCCNC(=O)[C@@H](C)N1Cc2ccc(-c3cccc(F)c3)nc2C1=O ?
HCMV antiviral: -22

How did COc1cc(SC)ccc1C(=O)NC(C)C do in these assays?
LASV entry inh: -12%; VACV Venus inh: -7%; VACV mCherry inh: inactive; Marburg entry inh: inconclusive; HCMV antiviral: -12; FMDV inh: 1%

Results for CCOc1ccccc1CNC(=O)C1CCCN(c2nnc(C)c3c(C)n(-c4ccccc4)nc23)C1 (configuration not stated) ?
LASV entry inh: 1%[46.1 µM]; VACV Venus inh: inconclusive; VACV mCherry inh: inconclusive; HCMV antiviral: -107*; FMDV inh: 5%

How did Cc1ccc(C(=O)NCCSc2ccccc2)cc1S(=O)(=O)Nc1ccccc1 do in these assays?
LASV entry inh: inconclusive; Marburg entry inh: 23µM*; HCMV antiviral: -9; FMDV inh: -6%

Results for C=CCn1c(=O)c2c(nc(Br)n2Cc2ccccc2Cl)n(C)c1=O ?
LASV entry inh: inconclusive; VACV Venus inh: -29%; VACV mCherry inh: inconclusive; Marburg entry inh: -21%; HCMV antiviral: -73*; FMDV inh: inconclusive

Results for C=CCn1c2ccccc2c2nnc(SCN3C(=O)c4ccccc4C3=O)nc21 ?
LASV entry inh: 1%; VACV Venus inh: -25%; Marburg entry inh: 5%[46.1 µM]; HCMV antiviral: 9; FMDV inh: -13%

Results for COc1cccc(OCc2cc(/C=N/Nc3ccc(C(=O)O)cc3)ccc2OC)c1 ?
VACV Venus inh: 5%[7.34 µM]; VACV mCherry inh: inconclusive; Marburg entry inh: -2%; HCMV antiviral: 9; FMDV inh: 0.89µM*

How did O=C(CSc1c2c(nc3ccc(Cl)cc13)CCCC2)N1CCN(C(=O)c2ccco2)CC1 do in these assays?
HCMV antiviral: 52; FMDV inh: 25µM*

How did O=C(Cc1ccc(N2CCNC2=O)cc1)N1CCCC(Nc2ccc(F)c(F)c2)C1 (configuration not stated) do in these assays?
LASV entry inh: -1%[46.1 µM]; VACV Venus inh: -9%; VACV mCherry inh: inconclusive; Marburg entry inh: inconclusive; HCMV antiviral: -61*; FMDV inh: -12%

How did Cc1ccc(C)c(NC(=O)Cn2nc(C)c3nn(-c4ccc(Cl)cc4)c(C)c3c2=O)c1 do in these assays?
LASV entry inh: inconclusive; VACV Venus inh: inconclusive; VACV mCherry inh: inconclusive; HCMV antiviral: 2; FMDV inh: inconclusive

How did CCN1CCC(Nc2ccnc3cc(Cl)ccc23)CC1 do in these assays?
LASV entry inh: 17%[46.1 µM]; VACV Venus inh: -7%; VACV mCherry inh: -5%; Marburg entry inh: 13µM*; HCMV antiviral: -90*; FMDV inh: -2%

How did COc1cccc(CN(C)C(=O)c2cccc(S(=O)(=O)N3CCN(c4ccc(F)cc4)CC3)c2)c1OC do in these assays?
LASV entry inh: inconclusive; VACV Venus inh: -15%; VACV mCherry inh: inconclusive; Marburg entry inh: 2µM*; HCMV antiviral: -80*; FMDV inh: 20µM*

What do the screens show for `Cc1ccc(NC(=O)C(=O)Nc2ccccn2)cc1`?
LASV entry inh: 2.9µM*; VACV Venus inh: -19%; VACV mCherry inh: inactive; Marburg entry inh: 1.1µM*; HCMV antiviral: -17; FMDV inh: inconclusive

Results for CC1(C)C(=O)N(CC(=O)Nc2ccc(OC(F)(F)F)cc2)c2ccccc21 ?
LASV entry inh: 0%[46.1 µM]; VACV Venus inh: -4%; VACV mCherry inh: -5%; HCMV antiviral: 18; FMDV inh: -25%

Results for CC(C)(O)C(=O)NNC(=S)Nc1cccc(C(F)(F)F)c1 ?
HCMV antiviral: -33; FMDV inh: -14%

How did COc1ccccc1CN1C(=O)C(=O)c2cccc(C)c21 do in these assays?
LASV entry inh: 27%[46.1 µM]; VACV Venus inh: -7%; VACV mCherry inh: -14%; Marburg entry inh: 10%[46.1 µM]; HCMV antiviral: 51; FMDV inh: -7%

What do the screens show for `CCc1ccc(NC(=O)C2CCCN2S(=O)(=O)c2cccc3nsnc23)cc1` (configuration not stated)?
LASV entry inh: 6%[46.1 µM]; VACV Venus inh: -12%; VACV mCherry inh: -17%; Marburg entry inh: 11%[46.1 µM]; HCMV antiviral: 14; FMDV inh: -22%

What do the screens show for `Cc1nc(N2CCCC2)c2c(C(=O)N3CCN(c4cccc(C)c4C)CC3)c(C)oc2n1`?
LASV entry inh: 9%[46.1 µM]; VACV Venus inh: -21%; VACV mCherry inh: -5%; HCMV antiviral: 23; FMDV inh: -28%

What do the screens show for `Cc1[nH]n2c(=O)cc(C(C)(C)C)nc2c1-c1ccccc1`?
LASV entry inh: 10µM*; VACV Venus inh: inconclusive; VACV mCherry inh: 10µM*; Marburg entry inh: inconclusive; HCMV antiviral: -62*; FMDV inh: -25%

Results for CC12CCC(C/C1=N\OC(=O)c1ccc(F)cc1)C2(C)C (configuration not stated) ?
LASV entry inh: 1%; Marburg entry inh: 0%; HCMV antiviral: -6; FMDV inh: -2%

Results for CO[C@H]1[C@H](NC(=O)C(C)C)c2ccccc2C12CCN(Cc1c(C)nn(C)c1Cl)CC2 ?
VACV Venus inh: 2%; VACV mCherry inh: -8%; FMDV inh: 9%

What do the screens show for `CCOc1ccc(CCNC(=O)CCNC(=O)c2ccc(Br)cc2)cc1OCC`?
FMDV inh: 6%

Results for O=C(CNC(=O)OCc1ccccc1)Nc1ccc(Br)cc1C(=O)c1ccccc1Cl ?
LASV entry inh: 1%; VACV Venus inh: -25%; VACV mCherry inh: -6%; Marburg entry inh: inconclusive; HCMV antiviral: -13; FMDV inh: 0%
